High-throughput results: PubChem, National Center for Advancing Translational Sciences (NCATS)
D2 ag-1 – agonists of human D2 dopamine receptor (beta-arrestin). P14416. DiscoveRx PathHunter D2 beta-arrestin, luminescence, 90 min; 100% = 57 uM dopamine signal. activation, % (concentration not given with the values). hit rate 0.084% among 360,000; in the data active means activation above about 40%; inconclusive means between about 15% and that limit
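DiscoveRx PathHunter D2 beta-arrestin cells (2,100/well) attached overnight, then compound-stimulated 90 min at 37 C in HBSS/10 mM HEPES/0.1% Tween-20 buffer; beta-galactosidase complementation read by luminescence after 1 h at ambient temperature. Dopamine 57 uM final (EC100) as control.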
D2 PAM-1 – positive allosteric modulators of human D2 dopamine receptor; P14416; DiscoveRx D2 beta-arrestin cells, luminescence, 90 min; 100% = 57 uM dopamine signal; potentiation, % (concentration not given with the values); hit rate 0.23% among 360,000; AID 624464; in the data active means potentiation above about 50%; inconclusive means mostly about 30% to 49%
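PathHunter beta-arrestin assay in DiscoveRx D2 cells. Compounds were added with an EC20 of dopamine (50 nM final) for 90 min at 37 deg C. Luminescence was read 1 h after detection reagent, with 57 uM dopamine as the EC100 control.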
D2 PAM-2 – positively modulates the human D2 dopamine receptor allosterically | potentiation, % at 10 µM | hit rate 0.34% among 340,000 | HEK293 T-REx D2, calcium flux, EC20 dopamine potentiation | AID 485347 | P14416;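 active means potentiation over 3 SD above the plate norm, cut at about 30% in these data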; further: 0% is about no effect
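Primary screen. Calcium kinetics in induced HEK293 T-REx D2 cells: compound pre-addition 180 s, EC20 dopamine, 180 s more.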
D2 ag-2 – activates the human D2 dopamine receptor; P14416; HEK293 T-REx D2 cells, calcium flux agonist mode; activation, % at 2 µM; hit rate 0.53% among 340,000; AID 485358;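 active means activation over 3 SD above normal in the single-dose calcium agonist read, cut at about 30% in these data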; further: 0% is about no effect
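Calcium-flux readout, 1 cycle/sec over 180 s following compound pin transfer, in inducible HEK293 Trex D2 cells (force-coupled); dopamine controls included. Positive calcium responses during this window marked compounds as potential agonists.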
D2 antagonist – antagonizes the human D2 dopamine receptor. P14416. HEK293 TREx D2 cells, calcium flux, dopamine EC80. inhibition, % at 10 µM. hit rate 2% among 340,000. AID 485344; in the data active means inhibition above about 30%; inactive means below that, where a call was filed; further: 0% is about no effect
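Read-out: kinetic calcium fluorescence (1 cycle/s) in inducible HEK293 T-REx D2 cells after an EC80 dopamine addition that followed 180 s compound preincubation. Loss of the dopamine response indicates antagonism.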
D3 arrestin ag – confirmation of human D3 dopamine receptor agonists, beta-arrestin; shares compounds with D2 ag-2; DiscoveRx D3 beta-arrestin cells, luminescence, 90 min; Potency, µM (doses to about 76.9 µM), for inactives: at the highest dose activation, actives largely listed as activators; hit rate 4% among 2,300; AID 720506;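 further: potency means the concentration at half of the fitted maximal effect; 100% = dopamine control response; nearly all actives have a fitted effect of over 70% in size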
Target sequence (P35462 whole entry, looked up): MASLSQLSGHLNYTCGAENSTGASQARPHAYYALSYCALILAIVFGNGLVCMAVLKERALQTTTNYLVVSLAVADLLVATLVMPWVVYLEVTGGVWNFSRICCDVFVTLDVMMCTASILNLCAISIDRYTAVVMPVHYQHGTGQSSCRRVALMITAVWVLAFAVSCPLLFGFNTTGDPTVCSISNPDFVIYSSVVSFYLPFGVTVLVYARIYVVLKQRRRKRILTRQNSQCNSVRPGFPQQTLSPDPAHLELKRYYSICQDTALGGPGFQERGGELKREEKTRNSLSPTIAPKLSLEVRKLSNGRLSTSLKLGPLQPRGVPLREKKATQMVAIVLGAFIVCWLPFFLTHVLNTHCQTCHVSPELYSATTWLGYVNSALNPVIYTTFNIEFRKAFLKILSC
D2 ag-3 – activates human D2 dopamine receptor in D3 counterscreen; shares compounds with D2 ag-2; DiscoveRx PathHunter D2 beta-arrestin, luminescence, 90 min; response scale: percent relative to full dopamine signal; Potency, µM (highest dose often 76.9 µM), for the others: top-dose activation, actives largely listed as activators; hit rate 5.9% among 2,300; further: potency means the concentration at half of the fitted maximal effect; % of control where 0% means no effect; nearly all actives have a fitted effect of over 70% in size
The depositor's hits bear a star; ? = inconclusive; · = no result given. The list is not random: actives were taken first. Their share in the collection is about 2.4%. Unless noted, the call rests on the fitted dose curve; in most records, active means well fitted activation curve with a large enough effect; inconclusive means small, poorly fitted or top-dose-only effect; inactive means flat fitted curve, though single readings scatter.

SMILES	D2 ag-1	D2 PAM-1	D2 PAM-2	D2 ag-2	D2 antagonist	D3 arrestin ag	D2 ag-3
O=C(c1c(F)cccc1F)N1CCN(CCOc2ccccc2)CC1	1	-9	-9	60*	22	?	18%
Cn1cncc1C#Cc1ccc2cc(CCO)oc(=O)c2c1	-2	-1	8	0	-1	7%	-5%
CC1CN(C)C(C)C/C1=N/Oc1ccccc1[N+](=O)[O-] (centres undefined)	7	-11	-19	41*	25	20%	18%
O=C(C1CCCN(Cc2cccnc2)C1)N1CCCCC1 (centres undefined)	4	-5	-2	0	11	-2%	-2%
NC(=O)c1ccsc1NC(=O)CN1C(=O)NC2(CCCCC2)C1=O	2	-2	-7	0	-4	·	·
CCOC(=O)c1[nH]c(C)c(C(=O)N2CCN(c3ccccc3)CC2)c1C	-3	-18	-5	31*	23	2%	2%
O=C(CN1CCN(c2ccccn2)CC1)Nc1cccc(F)c1	4	-4	-5	27	-19	3%	-1%
O=C(O)/C=C/C(=O)NCCc1ccccc1	7	-9	-21	78*	61*	-3%	5%
O=C(Nc1ccc(Cl)cn1)c1cccc(S(=O)(=O)N2CCCC2)c1	-2	-4	-3	-1	-12	·	·
O=c1c(CN2CCN(c3ccccn3)CC2)coc2ccccc12	?	19	-17	88*	79*	11%	?
CCOC(=O)C1CCN(Cc2cccc(Oc3ccc(Cl)cc3)c2)CC1	?	17	-27	62*	72*	?	40µM*
CC(=O)N1CCN(CC(=O)Nc2sccc2C#N)CC1	-3	0	14	0	8	·	·
CC(C)N(C(=O)/C=C/c1cccc([N+](=O)[O-])c1)C(C)C	-1	-9	19	1	24	·	·
O=C(c1ccco1)N1CCN(Cc2cccc([N+](=O)[O-])c2)CC1	-2	-3	-14	37*	-2	-2%	6%
COc1ccccc1C1CCN(Cc2cccc(C(=O)N3CCC(O)CC3)c2)CC1	0	-5	-24	75*	75*	-4%	6%
N#Cc1ccsc1NC(=O)CN1CCN(c2ccccn2)CC1	?	5	-7	41*	31*	?	?
CCCn1c(/C=C/c2ccco2)nc2ccccc21	3	-14	-4	10	-5	0%	8%
COCCN(C(=O)CNC(=O)c1ccco1)C(C(=O)NC1CCCC1)c1ccccc1F (centres undefined)	2	-2	12	1	-16	·	·
CCCN(CCC)CCCNS(=O)(=O)c1cc(Br)cc2c1N(C(C)=O)CC2	7	-33	-16	59*	26	23%	21%
COc1ccc(N(C(=O)CNC(=O)c2ccco2)C(C(=O)NC2CCCC2)c2cccnc2)cc1 (centres undefined)	-1	8	-1	1	5	·	·
COc1ccc2nc3ccccc3nc2c1NC(=O)c1ccc(Cl)cc1Cl	-7	-25	-3	29	6	-6%	15%
COCc1c(C(=O)N2CCN(CCOc3ccccc3)CC2)oc2ccccc12	?	10	-22	80*	77*	0.32µM*	?
CCOc1ccc(NC(=O)N(Cc2c[nH]c3ccccc23)C2CCCCCC2)cc1	·	·	8	1	·	·	·
COc1ccc2nc(SCC(C)=O)c(C#N)cc2c1	-1	-2	7	14	-3	·	·
COc1cccc(C2CC(=O)Nc3cc4c(cc32)CCC4)c1 (centres undefined)	-7	-4	13	-1	10	23%	10%
SMILES	D2 ag-1	D2 PAM-1	D2 PAM-2	D2 ag-2	D2 antagonist	D3 arrestin ag	D2 ag-3
COc1ccc(S(=O)(=O)N2CCCC2CNC(=O)C(=O)NC2CCCC2)cc1 (centres undefined)	-1	4	·	·	·	·	·
C[C@@H]1CCCCCCCCC(=O)OCCN1C(=O)OC(C)(C)C	-1	0	-4	1	13	2%	2%
OC(CSc1ccccc1Cl)CN1CCN(c2ccccc2F)CC1 (centres undefined)	?	20	-17	63*	74*	45µM*	?
Nc1nc(N2CCN(C(c3ccccc3)c3ccccc3)CC2)n[nH]1	-1	4	-2	0	-3	·	·
CC(=O)c1ccc(OCC(O)CN2CCN(Cc3ccccc3)CC2)cc1 (centres undefined)	-7	-3	-3	9	17	-21%	4%
CN(CCOC(=O)c1cccc(Br)c1)C(C)(C)C	-4	-12	-18	71*	31*	-1%	-5%
CSC1=C(C#N)C(c2ccccc2)C(C(C)=O)=C(C)N1 (centres undefined)	-7	-5	-9	-1	8	·	·
Cc1cccc(C)c1NC(=O)CN1CCN(C(=O)CN2C(=O)NC3(CCCCC3C)C2=O)CC1 (centres undefined)	1	5	-17	40*	20	4%	6%
Nc1nc(CN2CCN(c3ccc(F)cc3)CC2)nc(N2CCCc3ccccc32)n1	11	-9	-29	60*	54*	9%	24%
O=C(Nc1ccc(N2CCN(C(=O)c3ccco3)CC2)cc1)c1ccc([N+](=O)[O-])cc1Cl	5	-3	-4	1	-1	·	·
CCOC(=O)c1cc(C)n(CC2CCC(C(=O)Nc3ccc(C)cc3)CC2)c1C (centres undefined)	·	·	-2	0	·	·	·
C/C(=N\O)c1ccco1	-4	-11	15	-1	4	-2%	2%
CCOc1ccc(NC(=O)c2c[nH]n3c(=O)cc(C4CCN(C(=O)OC(C)(C)C)CC4)nc23)cc1	-3	-7	-7	9	-8	10%	-5%
COc1ccc2c(c1)CCc1c(C(=O)Nc3c(C)nn(Cc4ccc(Cl)c(Cl)c4)c3C)noc1-2	·	·	22	-1	·	·	·
CCCn1c(SCC(=O)c2ccc3c(c2)NC(=O)CO3)nc2ccccc21	0	-1	-7	5	2	-2%	5%
Cn1c(=NC(=O)COc2ccccc2)sc2cccc(F)c21	-1	0	-6	2	3	-4%	-2%
CNC(=O)COc1ccc(Nc2nnc(-c3ccc(C)c(S(=O)(=O)NC(C)(C)C)c3)c3ccccc23)cc1	·	·	-17	1	·	·	·
